Structures are written as SMILES. Activity calls are given as the source filed them. Rule for the calls: active = hit-call score of the fitted dose curve at least 0.9, where 1 is the maximum; inactive = score below 0.9.

A short description of the experiment: BSK_SAg_Proliferation: Cell Proliferation Assessment in the BioMAP Diversity Plus: SAg Assay (AID 2283095). The settings on record: primary human HUVEC with PBMC. How it is done: BSK_SAg is a cell-based, multiplexed-readout assay that uses umbilical vein endothelium and peripheral blood mononuclear cells, a human vascular primary cell co-culture, with measurements taken at 24 hours after chemical dosing in a 96-well plate.BSK_SAg_Proliferation is an assay component in the BSK_SAg assay. It measures protein content, a form of viability reporter, as detected with absorbance signals by Sulforhodamine staining technology. Data from the assay component BSK_SAg_Proliferation was analyzed into 1 assay endpoint. This assay endpoint, BSK_SAg_Proliferation, was analyzed with bidirectional fitting relative to DMSO as the negative control and baseline of activity. Using a type of viability reporter, measures of total protein for gain or loss-of-signal activity can be used to understand the viability at the cellular-level. Furthermore, this assay endpoint can be referred to as a secondary readout, because this assay has produced multiple assay endpoints where this one serves a viability function. To generalize the intended target to other relatable targets, this assay endpoint is annotated to the cell cycle intended target family, where the subfamily is proliferation.
The levels of cell surface (or secreted, indicated by the prefix "s") biomarker endpoints were measured by ELISA. Overt cytotoxicity to cells in confluent adherent cultures (all systems other than the BT system) was assessed by measuring total protein levels using sulforhodamine B (SRB) staining in parallel cultures at the time of biomarker measurements, indicated as SRB endpoints. For proliferation assays for adherent cell types, individual cell types are cultured at sub-confluence and relative cell numbers quantified by SRB staining at time points optimized for each system (48 h: 3C and CASM3C systems; 72 h: BT and HDF3CGF systems; 96 h: SAg system). SRB was performed by staining cells with 0.1% SRB after fixation with 10% TCA and reading wells at 560 nm.Viability and proliferation of PBMC (T cells) was quantified by Alamar Blue reduction for the SAg and BT systems. For PBMC viability (referred to as PBMC Cytotoxicity within the assay endpoint names), cells were plated (75,000/well in a 96-well plate) and then chemical samples added for 1 h before addition of activators, SEB and TSST-1 (20 ng/mL final concentration each). Cells were incubated for 90 h. Then, Alamar Blue (20 uL/well) (Invitrogen, Cat DAL1100) was added for 6 h, and the plates were read with a fluorescence microplate reader at 546/580 nm (excitation/emission). For PBMC proliferation, cells were plated and activated as above but incubated for only 16 h prior to addition of Alamar Blue. Plates were read after 6 h.
As to `CCCCCCCC1CCC(=O)O1` (stereo not given), the outcome was inactive.

As to `C[C@@H](Oc1ccc(CNC(=O)c2cccnc2Oc2ccc3c(c2)OCO3)c(F)c1)C(=O)O`, the result was inactive.

With `OC(CCl)CCl`, the result was inactive.

As for `CCc1cccc(CC)c1N`, the outcome was inactive.

For orientation: AC50 means the concentration at which the activity in the assay is half-maximal. With `CCCCCOC(C)=O`, the AC50 is 15.1 µM (active).

For `CCCOc1ccc(S(=O)(=O)N2CCN(CC)CC2)cc1-c1nc2c(CC)n(Cc3ccccn3)nc2c(=O)[nH]1`, the result was inactive.

As for `OC[C@H]1O[C@@](CO)(O[C@H]2O[C@H](CO)[C@@H](O)[C@H](O)[C@H]2O)[C@@H](O)[C@@H]1O`, the result was inactive.

As to `O=C(O)c1cccc(C(=O)O)c1`, the result was inactive.

For `NNC(=O)c1ccncc1`, the outcome was inactive.

In the case of `c1ccc(C(O[C@@H]2CCCN(CCc3ccc4c(c3)OCO4)C2)c2ccccc2)cc1`, the AC50 is 16.3 µM (active).

Turning to `NCC(F)(F)C(F)(F)C(F)(F)C(F)(F)F`, the outcome was inactive.

As to `CCCc1ccccc1`, the result was inactive.

For `CC(C)C(=O)Nc1ccc([N+](=O)[O-])c(C(F)(F)F)c1`, the outcome was inactive.

As to `CCN(CC)C(=S)SSC(=S)N(CC)CC`, the AC50 was 6.07 µM (active).

For the compound `NC(N)=O`, the outcome was inactive.

Regarding `CCCCCCCCCCCCCCO`, the AC50 is 27.7 µM (active).

Regarding `c1ccc2cc3ccccc3cc2c1`, the outcome was inactive.

As for `NC(=O)N(O)[C@@H]1COc2cc(OCc3ccccc3)ccc21`, the result was inactive.

For `CC(C)CCCCCCOC(=O)C1CCCCC1C(=O)OCCCCCCC(C)C` (stereo not given), the outcome was inactive.

With `NC(=O)NN=Cc1ccc([N+](=O)[O-])o1`, the AC50 is 20 µM (active).

Take `FC(F)C(F)(F)COCC1CO1` (stereo not given): the result was inactive.

On to `C=CN1CCCC1=O`, for which the result was inactive.

On to `FC(F)(F)C(F)(F)C(F)(F)C(F)(F)C(F)(F)C(F)(F)I`, for which the result was inactive.

In the case of `CCCCCCCCCCCCCCCCOS(=O)(=O)O`, the result was inactive.

As for `CCCCCCOC(=O)CC(CC(=O)OCCCCCC)(OC(=O)CCC)C(=O)OCCCCCC`, the AC50 was 9.76 µM (active).

With `CCCCC(CC)C(=O)OCCOCCOCCOC(=O)C(CC)CCCC` (stereo not given), the AC50 is 24.7 µM (active).

As for `CNC(C)=O`, the outcome was inactive.

Turning to `O=C1CN(N=Cc2ccc([N+](=O)[O-])o2)C(=O)N1`, the AC50 is 9.07 µM (active).

Consider `CCc1ccc(O)c(C(C)(C)C)c1`, for which the AC50 is 33 µM (active).

In the case of `CC[C@H](C)C(=O)O[C@H]1C[C@H](O)C=C2C=C[C@H](C)[C@H](CC[C@@H](O)C[C@@H](O)CC(=O)O)[C@H]21`, the result was inactive.

As for `O=c1[nH]cnc2c1ncn2[C@H]1CC[C@@H](CO)O1`, the outcome was inactive.

With `Cn1cc[nH]c1=S`, the outcome was inactive.

With `CC(=O)c1ccccc1`, the result was inactive.

As to `Cc1ccc(S(=O)(=O)NC(=O)NN2CCCCCC2)cc1`, the result was inactive.

As to `OCc1ccccc1`, the outcome was inactive.

In the case of `Cc1ncc([C@@H](CCCCCCc2ccc3c(n2)NCCC3)CC(=O)O)cn1`, the outcome was inactive.

`O=C(O)[C@H](O)[C@@H](O)C(=O)O`: the outcome was inactive.

As to `Nc1ccn([C@@H]2O[C@H](CO)[C@@H](O)[C@@H]2O)c(=O)n1`, the AC50 is 14.1 µM (active).

Regarding `CCCCCCCCCC`, the outcome was inactive.

With `O=S(=O)(O)CCC(F)(F)C(F)(F)C(F)(F)C(F)(F)C(F)(F)C(F)(F)F`, the outcome was inactive.

These data come from PubChem BioAssay (EPA / NIEHS).
